The test system of experiment [1] is PRMT1 (protein arginine N-methyltransferase 1). Put plainly: small molecules binding arginine methyltransferase PRMT1 – biochemical, small-molecule microarray, 635 nm fluorescence, primary screen (AID 1088).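 Note: binding of Prmt1 protein to compounds spotted on small-molecule microarray slides.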 The following applies: higher = more signal.
Experiment [2] in a line: growth effects on S. cerevisiae YJM789 – YJM789 clinical isolate, OD600, 24 h, basal, primary screen (AID 1089).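 Note: growth of clinical yeast isolate S. cerevisiae YJM 789 seeded 1000 cells per well; test concentration not given here.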 The conditions noted are these: higher = more signal, called active from +8 up or from −8 down.
Experiment [3] can be described thus: S. pombe growth modifiers, basal conditions – strain 972, OD600, 24 h, no modulator, primary screen (AID 1090).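 Note: basal condition with compound alone and no growth modifier present; test concentration not given here.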 The conditions noted are these: S. pombe 972 growth, higher = more signal, called active from +8 up or from −8 down.
Experiment [4] in a line: budding yeast growth modifiers under rapamycin – strain BY4716, OD600, 96 h, primary screen (AID 1091). Note: test concentration not given here. The conditions noted are these: S. cerevisiae BY4716 + rapamycin, higher = more signal, called active from +8 up or from −8 down.
In experiment [5] the target is Torsin-1A-interacting protein 2 (Homo sapiens) (UniProt Q8NFQ8). Put plainly: small molecules binding lysate-expressed LULL1 – cell lysate, human LULL1 lysate, 635/667 nm fluorescence, primary screen (AID 1092).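 Note: probe is lysate of COS7 cells overexpressing human LULL1; score merges per-feature 667 nm fluorescence with signal-to-noise.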 The following applies: small-molecule microarray, hLULL1 lysate binding, 635 nm fluorescence; higher = more signal.
Chain of Torsin-1A-interacting protein 2 (Homo sapiens) (Q8NFQ8 whole entry, looked up): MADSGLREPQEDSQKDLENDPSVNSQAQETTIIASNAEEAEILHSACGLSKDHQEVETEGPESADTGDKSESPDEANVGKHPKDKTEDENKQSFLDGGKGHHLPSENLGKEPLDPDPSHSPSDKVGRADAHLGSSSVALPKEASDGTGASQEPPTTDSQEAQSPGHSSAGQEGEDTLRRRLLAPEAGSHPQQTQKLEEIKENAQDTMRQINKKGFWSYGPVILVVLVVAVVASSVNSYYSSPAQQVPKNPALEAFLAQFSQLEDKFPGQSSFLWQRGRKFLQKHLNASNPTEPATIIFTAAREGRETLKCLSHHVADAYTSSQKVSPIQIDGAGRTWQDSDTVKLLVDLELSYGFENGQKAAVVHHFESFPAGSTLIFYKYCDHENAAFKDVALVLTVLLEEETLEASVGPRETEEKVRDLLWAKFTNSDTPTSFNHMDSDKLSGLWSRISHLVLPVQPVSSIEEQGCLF
Experiment [6] in a line: optical density change of DRC41 E. coli – strain DRC41, OD650, 24 h, E. coli filamentation project, primary screen (AID 1093).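 Note: MC1000 strain lacking acrAB efflux and sulA so SOS filamentation is blocked; test concentration not given here.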 The conditions noted are these: E. coli DRC41 growth, higher = more signal, called active from +8 up or from −8 down.
The nature of experiment [7]: probe aLefty2 binding to arrayed compounds – biochemical, biotinylated probe, 635/667 nm fluorescence, primary screen (AID 1094).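 Note: score merges spot fluorescence near 667 nm with spot signal-to-noise ratio.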 The conditions noted are these: small-molecule microarray, higher = more signal.
For experiment [8], the system named is Noggin (protein binding on small-molecule microarray). Put plainly: small molecules binding Noggin protein – biochemical, 635/667 nm fluorescence, primary screen (AID 1095).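 Note: score merges 667 nm feature fluorescence with signal to noise over triplicate slides.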 The conditions noted are these: 635 nm fluorescence, higher = more signal.
Experiment [9] concerns the target Neurogenic locus notch homolog protein 3 (Homo sapiens) (UniProt Q9UM47). Put plainly: small molecules binding NOTCH3 protein – biochemical, 635/667 nm fluorescence, primary screen (AID 1096). The following applies: small-molecule microarray, 635 nm fluorescence, higher = more signal.
The nature of experiment [10]: probe aEGFR binding to arrayed compounds – biochemical, biotinylated probe, 635/667 nm fluorescence, primary screen (AID 1097).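 Note: probe is a biotinylated anti-EGFR antibody binding compounds printed on slides; score combines fluorescence near 667 nm and signal to noise of each spot.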 The following applies: small-molecule microarray, higher = more signal.

Calls of active or inactive are those of the source.

Chain of Neurogenic locus notch homolog protein 3 (Homo sapiens) (Q9UM47 whole entry, looked up): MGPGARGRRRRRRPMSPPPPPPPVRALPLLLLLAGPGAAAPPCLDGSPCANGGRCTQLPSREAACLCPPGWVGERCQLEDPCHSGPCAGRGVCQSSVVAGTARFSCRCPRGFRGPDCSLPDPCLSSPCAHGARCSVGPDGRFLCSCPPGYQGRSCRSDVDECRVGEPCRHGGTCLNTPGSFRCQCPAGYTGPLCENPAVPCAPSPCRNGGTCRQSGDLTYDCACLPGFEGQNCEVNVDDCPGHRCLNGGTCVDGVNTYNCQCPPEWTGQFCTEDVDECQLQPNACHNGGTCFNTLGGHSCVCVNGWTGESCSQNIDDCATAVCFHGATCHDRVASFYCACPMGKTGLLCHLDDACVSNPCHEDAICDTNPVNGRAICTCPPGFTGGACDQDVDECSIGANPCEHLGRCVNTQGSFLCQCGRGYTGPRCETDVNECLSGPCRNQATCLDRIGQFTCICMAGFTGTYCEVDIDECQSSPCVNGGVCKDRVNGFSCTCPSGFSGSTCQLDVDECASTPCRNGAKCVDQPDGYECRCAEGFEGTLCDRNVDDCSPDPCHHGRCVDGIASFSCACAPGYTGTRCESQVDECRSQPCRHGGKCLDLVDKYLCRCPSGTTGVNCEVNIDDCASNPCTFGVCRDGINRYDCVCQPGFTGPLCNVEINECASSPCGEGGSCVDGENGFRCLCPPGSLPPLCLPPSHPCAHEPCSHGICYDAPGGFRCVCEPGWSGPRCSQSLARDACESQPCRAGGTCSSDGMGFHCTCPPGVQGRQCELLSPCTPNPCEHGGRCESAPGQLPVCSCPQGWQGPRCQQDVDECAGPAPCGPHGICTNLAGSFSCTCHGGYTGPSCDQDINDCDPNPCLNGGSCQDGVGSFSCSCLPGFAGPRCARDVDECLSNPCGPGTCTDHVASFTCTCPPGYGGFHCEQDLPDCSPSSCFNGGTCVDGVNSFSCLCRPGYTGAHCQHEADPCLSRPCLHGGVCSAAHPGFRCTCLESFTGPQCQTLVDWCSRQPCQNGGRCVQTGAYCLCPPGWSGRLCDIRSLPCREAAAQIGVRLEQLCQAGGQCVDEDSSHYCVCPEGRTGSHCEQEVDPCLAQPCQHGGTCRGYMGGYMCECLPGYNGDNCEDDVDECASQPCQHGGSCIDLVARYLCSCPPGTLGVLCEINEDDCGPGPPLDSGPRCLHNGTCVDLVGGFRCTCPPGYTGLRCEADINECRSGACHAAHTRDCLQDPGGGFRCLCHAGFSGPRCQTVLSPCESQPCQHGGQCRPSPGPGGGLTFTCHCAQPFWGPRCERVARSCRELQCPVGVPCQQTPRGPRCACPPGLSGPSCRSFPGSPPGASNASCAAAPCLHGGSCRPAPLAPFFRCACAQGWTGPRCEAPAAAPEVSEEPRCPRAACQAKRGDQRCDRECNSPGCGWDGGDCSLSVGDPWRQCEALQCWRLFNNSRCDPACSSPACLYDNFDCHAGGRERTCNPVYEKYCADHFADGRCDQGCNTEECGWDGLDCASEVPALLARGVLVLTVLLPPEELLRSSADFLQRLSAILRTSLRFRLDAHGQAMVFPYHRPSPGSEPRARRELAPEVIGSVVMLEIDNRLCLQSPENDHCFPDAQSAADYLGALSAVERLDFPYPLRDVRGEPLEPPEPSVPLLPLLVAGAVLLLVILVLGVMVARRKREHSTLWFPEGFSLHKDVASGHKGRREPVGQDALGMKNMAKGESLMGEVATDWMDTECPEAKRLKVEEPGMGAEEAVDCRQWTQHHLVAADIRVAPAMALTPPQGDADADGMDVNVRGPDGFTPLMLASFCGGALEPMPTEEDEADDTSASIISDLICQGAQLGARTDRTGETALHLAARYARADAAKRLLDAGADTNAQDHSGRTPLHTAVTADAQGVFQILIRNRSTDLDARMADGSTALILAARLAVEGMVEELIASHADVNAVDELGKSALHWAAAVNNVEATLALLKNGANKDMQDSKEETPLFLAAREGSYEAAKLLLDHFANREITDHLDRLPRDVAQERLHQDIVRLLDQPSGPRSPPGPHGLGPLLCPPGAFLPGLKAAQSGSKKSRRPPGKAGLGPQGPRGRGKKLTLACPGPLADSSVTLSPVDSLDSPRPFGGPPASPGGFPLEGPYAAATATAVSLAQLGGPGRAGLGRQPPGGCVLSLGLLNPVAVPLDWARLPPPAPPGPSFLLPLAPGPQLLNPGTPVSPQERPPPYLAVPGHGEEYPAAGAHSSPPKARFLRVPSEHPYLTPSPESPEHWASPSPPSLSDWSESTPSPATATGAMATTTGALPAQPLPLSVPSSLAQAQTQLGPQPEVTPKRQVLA

As to `Cc1ccc(C2CC=C(C(=O)O)CN2S(=O)(=O)c2ccc(C)cc2)cc1` (stereo not given), the composite z-score is 0.732 in [1]; 2.49 in [5]; 0.0527 in experiment [7]; 0.153 in experiment [8]; 0.984 in experiment [9]; -0.071 in experiment [10]. Moreover, the z-score in [2] was 0.0388 (inactive); in experiment [3] it was 1.02 (inactive); in [4], 0.856 (inactive); in [6] it was -1.16 (inactive).

For the molecule `C/C=C\[C@@H](NCc1ccccc1Br)[C@@H](O)Cc1ccccc1`, the composite z-score was -0.0523 in experiment [1]; -0.0942 in experiment [5]; 0.149 in experiment [7]; -1.52 in experiment [8]; -0.735 in experiment [9]; -0.455 in [10]. The z-score is -1.81 (inactive) in experiment [2], -13.8 (active) in experiment [3], -1.64 (inactive) in experiment [4] and -0.734 (inactive) in experiment [6].

As for `CC(C)=CCCC(C)=CCON=C1C[C@@H](O)[C@@H](O)[C@@H]2[C@@H]3C(=O)N(C[C@@H]4CCCO4)C(=O)[C@@H]3CC[C@@H]12`, the composite z-score in experiment [1] is 1.54; in experiment [5] it was 2.34; in [7] it was -0.133; in experiment [8] it was 1.3; in [9] it was 1.01; in experiment [10], -0.0556. Further, the z-score in [2] was -0.224 (inactive); in experiment [3], 0.574 (inactive); in [4], -0.618 (inactive); in experiment [6] it was 0.325 (inactive).

For the molecule `COCCOC(=O)N1C(=O)[C@@]2(c3ccccc31)[C@H](C(N)=O)[C@H]1C(=O)O[C@H](c3ccccc3)[C@H](c3ccccc3)N1[C@@H]2c1ccccc1OCCO`, the composite z-score in experiment [1] was 1.53; in [5] it was 1.84; in experiment [7] it was 0.16; in [8], 1.32; in experiment [9], 1.12; in experiment [10], 0.261. Further, the z-score in experiment [2] is 0.438 (inactive); in experiment [3] it was -0.142 (inactive); in experiment [4] it was 3.11 (inactive); in experiment [6], 1.24 (inactive).

For `C=CCOC(=O)[C@H]1[C@@H]2C(=O)O[C@@H](c3ccccc3)[C@@H](c3ccccc3)N2[C@@H](c2ccc(OCCOC(=O)[C@H]3C[C@H]4C(=O)N5CCC[C@H]5C(=O)N4[C@H]3c3cccc(OCCO)c3)cc2)[C@]12C(=O)Nc1ccc(I)cc12`, the composite z-score in [1] worked out at 1.53; in experiment [5], 3.41; in experiment [7] it was 1.35; in experiment [8], 1.49; in experiment [9] it was 1.12; in experiment [10], 0.938. The z-score in experiment [2] was -0.104 (inactive); in experiment [3], -0.77 (inactive); in [4], 0.289 (inactive); in experiment [6], -0.301 (inactive).

As for `CCCC[C@H]1OB(O)C[C@H]2C1=C(C)C[C@H]1C(=O)N(C)C(=O)[C@H]12`, the composite z-score was 0.95 in experiment [1]; 1.2 in experiment [5]; -0.166 in experiment [7]; 0.622 in experiment [8]; 0.959 in [9]; -0.12 in experiment [10]. The z-score is -0.334 (inactive) in [2], -0.698 (inactive) in experiment [3], -0.762 (inactive) in [4] and -0.889 (inactive) in [6].

Take `CCOC(=O)[C@H](Cc1ccccc1)NC(=O)CCC1CC(OC(=O)NCc2ccc3c(c2)OCO3)CC2(CCCC(COC(=O)NCc3ccccc3)O2)O1` (stereo not given in full): the composite z-score was 1.06 in experiment [1]; 1.27 in experiment [5]; -0.0174 in experiment [7]; 0.573 in experiment [8]; 0.941 in experiment [9]; -0.0084 in experiment [10]. In addition, the z-score in [2] was 0.284 (inactive); in experiment [3], 0.158 (inactive); in experiment [4], 0.942 (inactive); in experiment [6] it was 0.641 (inactive).

For `O=C1NC(=O)C2C1C=CC(C(O)Cc1ccccc1)N2Nc1ccccn1` (stereo not given), the composite z-score is 0.185 in experiment [1]; 2.31 in experiment [5]; 0.101 in experiment [7]; 0.0356 in experiment [8]; 0.504 in experiment [9]; 0.0026 in experiment [10]. Also, the z-score in experiment [2] was -0.47 (inactive); in experiment [3], 1.21 (inactive); in experiment [4], -1.22 (inactive); in experiment [6], 0.297 (inactive).

Regarding `C[C@@H]1C=CCC(=O)OC[C@H](C)C(=O)N2CCC[C@H]2C(=O)OC1`, the composite z-score in [1] is 1.54; in experiment [5] it was 0.0414; in [7] it was -0.0971; in experiment [8], 1.7; in experiment [9], 0.677; in [10], 0.228. Moreover, the z-score in [2] is -0.407 (inactive); in experiment [3], 0.334 (inactive); in experiment [4], 0.356 (inactive); in experiment [6] it was 0.325 (inactive).

For the molecule `[N-]=[N+]=NCc1ccccc1[C@@H]1OC(c2ccc(OCCCO)cc2)=N[C@]1(Cc1ccccc1)C(=O)N1CCOCC1`, the composite z-score in [1] turned out to be 1.53; in experiment [5], 3.52; in experiment [7], 0.422; in [8], 0.671; in experiment [9], 1.11; in [10], 0.256. Also, the z-score is -0.655 (inactive) in experiment [2], -0.42 (inactive) in experiment [3], 0.303 (inactive) in experiment [4] and 0.986 (inactive) in experiment [6].

As for `CO[C@@H]1COC(=O)CC=C[C@@H](C)COC(=O)[C@H](COCc2ccccc2)NC(=O)CC=C[C@H]1C`, the composite z-score was 0.943 in experiment [1]; -0.914 in experiment [5]; -0.183 in experiment [7]; 1.71 in [8]; -0.551 in experiment [9]; -0.0899 in experiment [10]. Also, the z-score in experiment [2] was 0.847 (inactive); in experiment [3], -0.584 (inactive); in experiment [4] it was 0.736 (inactive); in experiment [6], 0.154 (inactive).

Take `COCCOC(=O)N1C(=O)[C@@]2(c3cc(C#Cc4ccc(OC)cc4)ccc31)[C@H](C(=O)N1CCN(c3ncccn3)CC1)[C@H]1C(=O)O[C@H](c3ccccc3)[C@H](c3ccccc3)N1[C@@H]2c1ccc(OCCO)cc1`: the composite z-score worked out at 1.55 in experiment [1]; 2.12 in [5]; 0.192 in [7]; 0.918 in [8]; 1.11 in experiment [9]; 0.232 in experiment [10]. For the same molecule, the z-score in experiment [2] is 2.04 (inactive); in experiment [3], 1.46 (inactive); in experiment [4], 5.06 (inactive); in [6], -0.371 (inactive).

In the case of `CCOC(=O)CCN1C(=O)[C@H]2[C@H]3[C@H](O)[C@H](O)CC(=NOC[C@@H](O)COCc4ccco4)[C@H]3CC[C@H]2C1=O`, the composite z-score is 1.46 in experiment [1]; 0.756 in experiment [5]; -0.188 in experiment [7]; 0.474 in experiment [8]; 0.921 in [9]; 0.0649 in [10]. Besides, the z-score is -0.114 (inactive) in [2], -3.86 (inactive) in experiment [3], -0.86 (inactive) in experiment [4] and 0.09 (inactive) in experiment [6].

Take `CC(C)(C)N1C(=O)[C@H]2[C@H]3[C@H](O)[C@H](O)CC(=NO[C@@H]4O[C@H](CO)[C@@H](O)[C@H](O)[C@H]4O)[C@@H]3CC[C@H]2C1=O`: the composite z-score in [1] was 1.49; in [5] it was 1.97; in experiment [7] it was -0.217; in [8], 0.564; in experiment [9], 0.794; in experiment [10], -0.0229. For the same molecule, the z-score in experiment [2] is -0.233 (inactive); in [3], -0.113 (inactive); in experiment [4] it was -1.47 (inactive); in [6], 0.637 (inactive).

Take `CC(C)=C1C(=O)C(c2ccccc2)=C2CN3C(=O)N(CCc4ccccc4)C(=O)[C@]3(Cc3ccc(F)cc3)[C@H]21`: the composite z-score in experiment [1] is 1.11; in [5] it was 2.04; in [7], 0.253; in experiment [8], -1.25; in [9] it was -1.3; in experiment [10], 0.119. Besides, the z-score in experiment [2] was -0.129 (inactive); in experiment [3] it was -0.0353 (inactive); in experiment [4], 0.135 (inactive); in experiment [6], -1.7 (inactive).
